Source: PubChem BioAssay (National Center for Advancing Translational Sciences (NCATS))
The full list was thinned out, with hits kept by preference.
Methyltransferases: Primary Screen for Target Class Profiling of Small Molecule Inhibitors of Methyltransferases; purified enzyme, MTase-Glo SAH luminescence; stronger effect = lower value; calls only at 40 µM; 3.9% of 25,000 active; call rule not given here
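Each enzyme was reacted with SAM and its substrate, with compounds tested once at 40 uM; SAH formed was read by MTase-Glo luminescence.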
* marks the source's active call; other numbers are inactive results; i = inactive; + = active, no number; ! = a repeat was not active. % is set by controls: 0 for no effect and ±100 for the full control effect.

SMILES | Methyltransferases
COc1ccccc1CNC(=O)C1(C)Cn2nc(-c3ccccc3)cc2C(=O)N1CCc1ccc(Cl)cc1 (configuration not stated) | i
CCN(CC)CCNC(=O)CCc1nnc2n(Cc3ccc(Cl)cc3)c(=O)c3ccccc3n12 | +
O=C(CCc1ccccc1)c1c(O)c([C@@H]2O[C@H](CO)[C@@H](O)[C@H](O)[C@H]2O)c(O)c([C@@H]2O[C@H](CO)[C@@H](O)[C@H](O)[C@H]2O)c1O | +
Cc1cccc(CN2C(=O)c3ccc(-c4ccco4)n3CC2(C)C(=O)NC2CCCCCC2)c1 (configuration not stated) | i
COc1cc(OC)cc(-c2cc3cnc(N)nc3nc2NC(=O)NC(C)(C)C)c1 | i
Cn1cc(CN2CCCCCNC(=O)[C@@H]3CCC[C@@H]32)c2ccccc21 | i
COc1cccc(Cn2nc3n(C)c(=O)c4ccc(C(=O)NCC(C)C)cc4n3c2=O)c1 | i
CN1C(=O)CCCCC1C(=O)NCCN1CCCCC1 (configuration not stated) | i
CCCCCNC(=O)c1ccc2c(=O)nc3c(-c4cccc(F)c4)n[nH]n3c2c1 | i
COc1cccc(CNC(=O)CCn2ccc3cc(S(=O)(=O)N4CCCCC4)ccc32)c1 | i
Cc1cc(NC(=O)N2CCn3cccc3C2C(C)C)ccc1Br (configuration not stated) | i
O=S(=O)(c1ccc(Cl)cc1)c1nnn2c1nc(NCc1ccc(F)cc1)c1ccccc12 | i
O=C(CCc1nnc2n(CCc3ccccc3)c(=O)c3ccccc3n12)N1CCC(Cc2ccccc2)CC1 | i
COCCCN1C(=O)c2cc3sccc3n2CC1(C)C(=O)NC1CCCCCC1 (configuration not stated) | i
CC1(C(=O)NC2CCCCCCC2)Cn2c(ccc2-c2ccccc2)C(=O)N1Cc1ccc(F)cc1 (configuration not stated) | i
C=CCN1C(=O)c2ccc(-c3ccco3)n2CC1(C)C(=O)NCc1ccc(Cl)cc1 (configuration not stated) | i
COc1ccccc1CN1C(=O)c2nc3ccccc3n2CC1(C)C(=O)NCc1ccccc1 (configuration not stated) | i
COCCCNC(=O)C1(C)Cn2nc(-c3ccccc3)cc2C(=O)N1c1ccccc1C (configuration not stated) | i
COc1cc(C(=O)O)ccc1NC(=O)[C@@H]1N[C@@H](CC(C)(C)C)[C@](C#N)(c2ccc(Cl)cc2F)[C@H]1c1cccc(Cl)c1F | +
CCc1cc2c(cc3n2CC(C)(C(=O)NC2CCCCC2)N(CCN2CCOCC2)C3=O)s1 (configuration not stated) | i
CC1CCC(NC(=O)C2(C)Cn3c(cc4sccc43)C(=O)N2Cc2ccc(Cl)cc2)CC1 (configuration not stated) | i
O=C1CN(Cc2ccc(F)cc2Cl)S(=O)(=O)c2ccccc2N1Cc1cccc(F)c1 | i
CC(C)(O)C1CC=C(C(=O)OC[C@H]2O[C@@H](OC(=O)C3=CCC(C(C)(C)O)CC3)[C@H](O)[C@@H](O)[C@@H]2O)CC1 (some centres not stated) | +
COc1ccc(CNC(=O)C2(C)Cn3cnc(C(=O)NCc4cccc(F)c4)c3C(=O)N2C2CC2)cc1 (configuration not stated) | i
Cc1ccc(C)c(C(=O)Cn2nc3n(Cc4ccc(F)cc4)c(=O)c4ccccc4n3c2=O)c1 | i
SMILES | Methyltransferases
c1cc(OCCN2CCCCC2)cc(-c2n[nH]c3ccc(-c4ncn[nH]4)cc23)c1 | +
COc1ccccc1CNC(=O)C1(C)Cn2c(cc3ccccc32)C(=O)N1Cc1ccc(OC(C)C)cc1 (configuration not stated) | i
COc1cccc(-c2cc(-c3cccs3)nc3c(C)noc23)c1 | i
O=C(CCc1nnc2n(CCc3ccccc3)c(=O)c3ccccc3n12)NCCCN1CCCCC1 | +
CC1(C(=O)NCc2ccccc2)Cn2c(nc3ccccc32)C(=O)N1CCCc1ccccc1 (configuration not stated) | i
COC(=O)N1CCN(Cc2cccc(NC(=O)Nc3ccc(C)nc3)c2F)CC1 | i
CC1CCCCC1NC(=O)C1(C)Cn2c(cc3sccc32)C(=O)N1CCc1ccccc1 (configuration not stated) | i
Cc1noc2c(N3CCOCC3)cc(-c3cccnc3)nc12 | i
Cc1cccc(Cn2nc3n(Cc4ccccc4)c(=O)c4ccc(C(=O)NCC(C)C)cc4n3c2=O)c1 | i
CC1CCC(NC(=O)C2(C)Cn3c(cc4occc43)C(=O)N2CCCN2CCCCC2)CC1 (configuration not stated) | i
CCOCCCNC(=O)CCc1nnc2n(Cc3ccc(Cl)cc3)c(=O)c3ccccc3n12 | i
NCCc1ccc(O)c(O)c1 | +
Cn1c(=O)c2ccc(C(=O)NC3CCCCC3)cc2n2c(=O)n(Cc3ccccc3F)nc12 | i
CC(C)(O)c1ccc2c(c1)ncn2-c1cccc(-c2ccccc2C#N)c1 | +
Clc1ccc(C2(c3ccc(-c4cn[nH]c4)cc3)CCNCC2)cc1 | +
O=C(O)Cc1c(-c2ccccc2)c2cc(Cl)ccc2[nH]c1=O | i
CC1(C(=O)NC2CCCCC2)Cc2ccccc2C(=O)N1CCc1ccccc1 (configuration not stated) | i
CCOc1ccc(Nc2nc3c(S(=O)(=O)c4ccccc4)nnn3c3ccccc23)cc1 | i
CC(C)OCCCn1c(=O)c2ccccc2n2c(=O)n(CC(=O)NC3CCCCC3)nc12 | i
CC[n+]1c(/C=C/C=C2/N(C)c3ccccc3C2(C)C)sc2ccccc21 | +
Cc1ccc(NC(=O)c2ccc(CN3CCNCC3)cc2)cc1Nc1nccc(-c2cccnc2)n1 | i
COc1ccc2cc3n(c2c1)CC(C)(C(=O)NCCCN1CC(C)CC(C)C1)N(C1CCCCC1)C3=O (configuration not stated) | i
CCOc1ccc(CCN2C(=O)c3ccc(-c4ccccc4)n3CC2(C)C(=O)NC2CCCC2)cc1 (configuration not stated) | i
COc1cncc(Nc2cnc3ccc(-c4ccccc4OC)nn23)c1 | i
COc1ccc(-c2cnc3[nH]cc(CC(=O)N4CCNC(=O)C4)c3c2)cc1 | i
O=C(Cn1c(=O)c2ccc(Cl)cc2n2nncc12)NCc1ccc(F)cc1 | i
C=C1[C@H](OC(C)=O)[C@H]2[C@@H](OC(C)=O)[C@](C)(OC(C)=O)C[C@]2(OC(C)=O)C(=O)[C@H](C)/C=C/C(C)(C)C(=O)[C@H](OC(=O)C(C)C)[C@H]1OC(C)=O | i
